Assay results reported in PubChem BioAssay (Tox21).
Inconclusive results are not listed. Activity calls are given as the source filed them. Unless noted, calls come from the whole dose curve; as a rule, active = well fitted curve in the direction sought with a large enough effect in the repeat runs; inconclusive = weak or mixed curves; inactive = no such curve, though single readings can be large; an effect the other way counts as inactive or inconclusive.

Legend:
[1] = qHTS RealTime-Glo MT Cell Viability Assay in HEK293 cells - 0 hour (AID 1224880); note: top concentration of the series differs between compounds; nearly all actives have a fitted effect of over 45% in size
Outline: (§1)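 Real-time viability in HEK293: signal arises when living cells convert a prosubstrate for NanoLuc in the medium, so luminescence tracks viable cell number. Compound (23 nL, DMSO) added 5 h post-seeding; kinetic reads at 0–40 h, 37 C.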

[2] = A CellTox Green Cytotoxicity Assay to monitor cytotoxicity in HEK293 cells - 32 hour (AID 1224881); note: nearly all actives have a fitted effect of over 40% in size
Outline: (§2)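 Cells (HEK293, 600/well) and dye reagent are dispensed together. After 5 h at 37 C, 23 nL compound is pinned in. Plates stay at 37 C for 40 h with fluorescence read at 0h, 8h, 16h, 24h, 32h and 40h.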

[3] = A CellTox Green Cytotoxicity Assay to monitor cytotoxicity in HepG2 cells - 0 hour (AID 1224882); note: nearly all actives have a fitted effect of over 35% in size
Outline: (§3)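 Cells and non-lytic dye reagent are dispensed together (600 HepG2 cells/well) and incubated 5 h before DMSO compound transfer. Kinetic fluorescence is then recorded in the same wells during 40 h at 37 C.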

[4] = A CellTox Green Cytotoxicity Assay to monitor cytotoxicity in HepG2 cells - 32 hour (AID 1224883); note: nearly all actives have a fitted effect of over 50% in size
Outline: as §3

[5] = A CellTox Green Cytotoxicity Assay to monitor cytotoxicity in HEK293 cells - 8 hour (AID 1224884); note: nearly all actives have a fitted effect of over 35% in size
Outline: as §2

[6] = qHTS RealTime-Glo MT Cell Viability Assay in HepG2 cells - 16 hour (AID 1224885); note: nearly all actives have a fitted effect of over 50% in size
Outline: (§4)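 HepG2 suspension premixed with RealTime-Glo reagents is plated at 600 cells per well and left 5 h at 37 C/5% CO2. Compounds in DMSO then go in, and bioluminescence reflecting viable cell number is recorded over 40 h.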

[7] = qHTS RealTime-Glo MT Cell Viability Assay in HEK293 cells - 8 hour (AID 1224887); note: top concentration of the series differs between compounds; nearly all actives have a fitted effect of over 50% in size
Outline: as §1

[8] = A CellTox Green Cytotoxicity Assay to monitor cytotoxicity in HEK293 cells - 16 hour (AID 1224888); note: nearly all actives have a fitted effect of over 35% in size
Outline: as §2

[9] = A CellTox Green Cytotoxicity Assay to monitor cytotoxicity in HepG2 cells - 8 hour (AID 1224890); note: nearly all actives have a fitted effect of over 45% in size
Outline: as §3

[10] = qHTS assay to identify small molecule antagonists of the estrogen receptor alpha (ER-alpha) signaling pathway using the BG1 cell line in the presence of 0.1 nM 17-beta-estradiol - cell viability counter screen (AID 1259241); note: nearly all actives have a fitted effect of over 40% in size
Outline: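 Cytotoxicity counter-screen: live-cell protease activity measured by fluorescence (30 min reagent step) in the same wells. Cells were VM7Luc4E2 with endogenous ER-alpha and ERE-driven luciferase, treated 22 hr at 37C alongside 0.1 nM 17beta-estradiol final.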

[11] = qHTS assay to identify small molecule antagonists of the androgen receptor (AR) signaling pathway using the MDA cell line in the presence of 0.5 nM R1881 - cell viability counter screen (AID 1259242); note: nearly all actives have a fitted effect of over 45% in size
Outline: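 Steps: plate MDA-kb2 cells, rest 5 hr at 37C without CO2; pin in compounds in DMSO; add R1881 to 0.5 nM final; incubate 16 hr; add CellTiter-Fluor, 30 min; read fluorescence.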

[12] = qHTS assay to identify small molecule HDAC inhibitors (AID 1259364);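 note: wild-type HCT-116 cells with endogenous class I/II HDAC activity; top concentration of the series differs between compounds; nearly all actives have a fitted effect of over 45% in size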
Outline: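 Cells (HCT-116, wild type) are seeded at 1,500 per well, incubated overnight, treated with compound in DMSO for 2 hr, then developed with HDAC-Glo I/II reagent for 30 min at room temperature.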

[13] = qHTS assay to identify small molecule agonists of the sonic hedgehog signaling (Shh) pathway - cell viability counter screen (AID 1259366); note: nearly all actives have a fitted effect of over 50% in size
Outline: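 Cytotoxicity counter screen: CellTiter-Fluor reagent added after 23 h compound exposure, then 1 h at 37C and fluorescence read. Cells were 3T3 Gli1-Luc, seeded 2,000 per well and dosed 4 h post-plating.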

[14] = qHTS assay to identify small molecule antagonists of the sonic hedgehog signaling (Shh) pathway - cell viability counter screen (AID 1259367); note: nearly all actives have a fitted effect of over 55% in size
Outline: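 Cytotoxicity was assessed in parallel with Shh reporter activity by measuring live-cell protease fluorescence (CellTiter-Fluor) in NIH/3T3 cells stably carrying Gli1-Luc, treated with compound under conditioned medium stimulation for 23 hr plus 1 hr reagent incubation.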

[15] = qHTS RealTime-Glo MT Cell Viability Assay in HepG2 cells - 0 hour (AID 1224889); note: nearly all actives have a fitted effect of over 50% in size
Outline: as §4

[16] = qHTS assay to identify small molecule phospholipidosis (PLD) inducers (AID 1259344; active = well fitted curve in the direction sought with a large enough effect; an effect the other way counts as inactive or inconclusive)
Outline: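 Cells (HepG2, 900 per well) attach for 4 h, receive LipidTOX Red and compound together, incubate 24 h at 37 C, are fixed 30 min with paraformaldehyde/Hoechst, then imaged at one site per well.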

[17] = qHTS assay to identify small molecule HDAC inhibitors - cell viability counter screen (AID 1259365)
Outline: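 CellTiter-Glo luminescence (30 min, room temperature) reported viability after a 2 h compound exposure at 37 C. Cells: wild-type HCT-116, 1,500 per well, seeded the night before.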

[18] = qHTS RealTime-Glo MT Cell Viability Assay in HEK293 cells - 24 hour (AID 1224886)
Outline: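 Reads taken at 0, 8, 16, 24, 32 and 40 h from the same wells. HEK293 cells (600/well) carried RealTime-Glo reagents from seeding, with compound added after a 5 h settle at 37 C.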

[19] = target: Androgen receptor (Homo sapiens) (UniProt P10275); assay: qHTS assay to identify small molecule antagonists of the androgen receptor (AR) signaling pathway using the MDA cell line in the presence of 0.5 nM R1881 (AID 1259243); note: nearly all actives have a fitted effect of over 50% in size
Outline: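 Stably transfected MDA-kb2 cells express luciferase from an MMTV promoter bearing both AR and GR response elements. Compounds plus 0.5 nM R1881 (final) were incubated 16 hr at 37C without CO2, then luminescence measured.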

Measured: Potency

Chain of Androgen receptor (Homo sapiens) (P10275 whole entry, looked up): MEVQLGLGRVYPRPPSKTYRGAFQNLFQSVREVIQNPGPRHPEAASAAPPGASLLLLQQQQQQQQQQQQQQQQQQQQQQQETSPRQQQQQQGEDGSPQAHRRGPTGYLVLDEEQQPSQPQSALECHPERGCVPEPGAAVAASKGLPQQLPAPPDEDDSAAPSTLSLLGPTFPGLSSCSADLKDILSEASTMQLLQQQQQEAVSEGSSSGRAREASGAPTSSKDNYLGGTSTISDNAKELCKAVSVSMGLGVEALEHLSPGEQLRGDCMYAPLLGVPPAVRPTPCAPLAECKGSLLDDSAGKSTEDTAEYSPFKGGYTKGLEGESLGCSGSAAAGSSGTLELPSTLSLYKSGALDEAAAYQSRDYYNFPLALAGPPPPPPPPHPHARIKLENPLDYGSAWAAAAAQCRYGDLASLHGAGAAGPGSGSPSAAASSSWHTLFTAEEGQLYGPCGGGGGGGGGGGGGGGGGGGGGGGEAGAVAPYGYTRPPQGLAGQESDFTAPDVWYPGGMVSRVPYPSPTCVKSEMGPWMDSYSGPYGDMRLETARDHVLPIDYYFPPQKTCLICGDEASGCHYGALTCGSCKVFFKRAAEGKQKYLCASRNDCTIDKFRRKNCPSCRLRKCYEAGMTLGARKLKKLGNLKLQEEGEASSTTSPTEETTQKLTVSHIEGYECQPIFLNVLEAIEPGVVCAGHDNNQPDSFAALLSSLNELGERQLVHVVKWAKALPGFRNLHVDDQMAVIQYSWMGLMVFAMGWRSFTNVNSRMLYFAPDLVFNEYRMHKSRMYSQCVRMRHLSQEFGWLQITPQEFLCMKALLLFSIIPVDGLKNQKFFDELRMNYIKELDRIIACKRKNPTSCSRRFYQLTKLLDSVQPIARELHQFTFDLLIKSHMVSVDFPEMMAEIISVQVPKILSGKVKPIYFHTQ

C=CCOCC(O)CS(=O)(=O)O (stereo not given)
not listed: [15] | [16] | [17] | [18] | [19]
inactive: all other assays above

CC(=O)N[C@@H](CCC(N)=O)C(=O)O
not listed: [18] | [19]
inactive: all other assays above

CCC(=O)c1cccc(Cl)c1
not listed: [6] | [16] | [19]
inactive: all other assays above

C1C2OC2C2C1C1CC2C2OC12 (stereo not given)
not listed: [12] | [16] | [19]
inactive: all other assays above

O=C(O)c1ccc[n+]([O-])c1
not listed: [18]
inactive: all other assays above

CC(=O)CCc1ccc(O)cc1
not listed: [16] | [18] | [19]
inactive: all other assays above

CCCCC=O
not listed: [6] | [16] | [19]
inactive: all other assays above

CCOC(=O)Cn1c(=O)sc2cccc(Cl)c21
not listed: [6] | [16] | [19]
inactive: all other assays above

O=C(O)CCNC(=O)c1ccc(N=Nc2ccc(O)c(C(=O)O)c2)cc1
not listed: [10] | [13] | [17] | [19]
inactive: all other assays above

CCC(C)OC(=O)N1CCCCC1CCO (stereo not given)
not listed: [6] | [13] | [16] | [17] | [19]
inactive: all other assays above

CC(CCO)CCCC(C)(C)O (stereo not given)
not listed: [6] | [16] | [17] | [19]
inactive: all other assays above

C=CCSCC1Nc2cc(Cl)c(S(N)(=O)=O)cc2S(=O)(=O)N1 (stereo not given)
not listed: [3] | [19]
inactive: all other assays above

NC(=O)c1c(Cl)cccc1Cl
not listed: [6] | [16] | [18] | [19]
inactive: all other assays above

CCN1CCCC1CNC(=O)c1cc(S(N)(=O)=O)ccc1OC (stereo not given)
not listed: [5] | [12] | [16] | [18]
inactive: all other assays above

C#CC(C)(O)CC(C)C (stereo not given)
not listed: [3] | [12] | [16] | [19]
inactive: all other assays above

CC12CCC(CC1=O)C2(C)C (stereo not given)
not listed: [6] | [16] | [18] | [19]
inactive: all other assays above
